Sampled rows, rich in hits. Any-hit rate of the full collection: about 6.8%.
PINK1 expr mod: modulators of PINK1 expression; PINK1 immunofluorescence, high-content cytometry, 24 h; Potency, µM (doses to about 76.6 µM), usual class: activators; 0.2% of 410,000 active; AID 624263; active means well fitted activation curve with a large enough effect; inconclusive means small, poorly fitted or top-dose-only effect; cell line not stated here; further: nearly all actives have a fitted effect of over 65% in size
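PINK1 protein level read as immunofluorescence by microplate cytometer in a fixed, stained stable cell line after 24 h exposure to five compound concentrations, with CCCP as control.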
PTAP TSG101 blk: blocks PTAP/TSG101 interaction to inhibit HIV-1 budding. Q99816. Fluorescence polarization, FITC-PTAP peptide / Tsg101 binding. Potency, µM (top dose mostly 115 µM), most hits filed as inhibitors. 340,000 tested, under 10 active. AID 493005; active means well fitted inhibition curve with a large enough effect in the main read-out, with a control signal flat, not every such curve was filed as active; inconclusive means small, poorly fitted or top-dose-only effect, or effect the other way, or a change in a side signal; inactive means no such curve, though single readings can be large or run the other way
Target sequence (Q99816 whole entry, looked up): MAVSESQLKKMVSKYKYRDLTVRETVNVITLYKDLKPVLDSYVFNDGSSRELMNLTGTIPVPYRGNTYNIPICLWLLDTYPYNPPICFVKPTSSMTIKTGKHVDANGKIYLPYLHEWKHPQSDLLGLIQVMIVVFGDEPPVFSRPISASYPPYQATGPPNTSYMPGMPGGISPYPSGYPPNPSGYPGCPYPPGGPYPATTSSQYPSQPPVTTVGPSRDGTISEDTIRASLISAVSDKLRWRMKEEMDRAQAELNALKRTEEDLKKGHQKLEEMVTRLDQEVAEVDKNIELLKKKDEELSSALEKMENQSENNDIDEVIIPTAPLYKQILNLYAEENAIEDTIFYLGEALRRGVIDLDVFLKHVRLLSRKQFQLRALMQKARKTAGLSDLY
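Steps: Tsg101 binding domain dispensed (10 uM final), compounds pinned in DMSO, FITC-labeled PTAP-motif peptide added (50 nM final); after 20 min binding at room temperature, polarization measured.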
KB-V1 cytotox: KB-V1 MDR subline cytotoxicity | KB-V1 MDR cells viability, CellTiter-Glo, 72 h | Potency, µM (titrated, usually from 46.1 µM), most hits filed as cytotoxic | 3.4% of 400,000 active; further: nearly all actives have a fitted effect of over 60% in size
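In this primary screen, KB-V1 cells overexpressing P-gp are incubated with library compounds (lowest to highest concentration) for 72 h at 37 degrees C before a luminescent ATP viability read.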
MCF10A rereplic: induces DNA re-replication in MCF 10a normal breast cells | MCF 10A DNA re-replication, Hoechst nuclear intensity, 48 h | Potency, µM (doses to about 46.1 µM), hits mostly activators | 2.9% of 350,000 active | AID 624296; further: nearly all actives have a fitted effect of over 50% in size
SW480 rerep: inducers of DNA re-replication in SW480 colon cancer cells; SW480 DNA re-replication, Hoechst DNA content imaging, 48 h; Potency, µM (doses to about 46.1 µM), most hits filed as activators; 1.8% of 340,000 active; further: nearly all actives have a fitted effect of over 55% in size
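Per well, 250 cells were exposed to pinned compound for 48 hr. Nuclear DNA was visualised with Hoechst (40 min, 37 C) and total object intensity recorded by fluorescence scanning.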
KB-3-1 tox: KB-3-1 parental cell cytotoxicity; KB-3-1 viability, CellTiter-Glo ATP luminescence, 72 h; Potency, µM (top dose mostly 46.1 µM), actives largely listed as cytotoxic; 1.4% of 400,000 active; AID 1347075; further: nearly all actives have a fitted effect of over 60% in size
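Using CellTiter-Glo luminescence, growth of non-resistant KB-3-1 adenocarcinoma cells is assessed 72 h after pin-tool compound addition at 37 °C. Normalized responses across the concentration series yield fitted curves.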
Of the large screens only hits and unclear results are named; the others gave an inactive call. Unless noted, the call rests on the fitted dose curve; in most records, active means well fitted curve in the direction sought with a large enough effect; inconclusive means small, poorly fitted or top-dose-only effect, or another doubt; inactive means no such curve, though single readings can be large; an effect the other way counts as inactive or inconclusive.

Cc1cccc(OCCCCn2c(C3CC(=O)N(c4ccccc4Cl)C3)nc3ccccc32)c1 (stereo not drawn)	KB-3-1 tox inconclusive (no result: PTAP TSG101 blk, MCF10A rereplic, SW480 rerep)
CN(Cc1nc(-c2ccc(Cl)cc2)no1)S(=O)(=O)c1ccccc1	none (no result: PTAP TSG101 blk, MCF10A rereplic, SW480 rerep)
CCOc1ccc(N(Cc2cc3cc(C)ccc3[nH]c2=O)C(=O)c2cccc(Cl)c2)cc1	none (no result: PTAP TSG101 blk, MCF10A rereplic, SW480 rerep)
COC(=O)c1ccccc1NC(=O)CN1C(=O)COc2ccccc21	KB-V1 cytotox inconclusive (no result: PTAP TSG101 blk, MCF10A rereplic, SW480 rerep)
CSc1nccc(-c2cc(Cl)c3c(c2)CC(CNC(=O)c2ccc(C)nc2)O3)n1 (stereo not drawn)	none (no result: PTAP TSG101 blk, KB-V1 cytotox, MCF10A rereplic, SW480 rerep, KB-3-1 tox)
CC(=Nc1ccccc1)C1=C(O)CCCC1=O	none
O=C(N/N=C/c1c[nH]c2ccccc12)c1cc(-c2cccc3ccccc23)n[nH]1	MCF10A rereplic 9.2µM, SW480 rerep inconclusive, KB-3-1 tox inconclusive
Cc1ccc(/C=C/C(=O)N2CC(C)CC(C)C2)o1 (stereo not drawn)	MCF10A rereplic 23µM, SW480 rerep 16µM
CCC(C)N1C(=O)c2ccccc2C1C(=O)NC1CCCCCC1 (stereo not drawn)	KB-V1 cytotox 18µM
CSc1ccc(-c2ccc(C(=O)NCC3CCCO3)c(N3CCC(O)CC3)n2)cc1 (stereo not drawn)	none (no result: PTAP TSG101 blk, KB-V1 cytotox, MCF10A rereplic, SW480 rerep, KB-3-1 tox)
CCc1ccc(Sc2cc(C(=O)NCCCN3CCCC(C)C3)c3ccccc3n2)cc1 (stereo not drawn)	none (no result: PTAP TSG101 blk, MCF10A rereplic, SW480 rerep)
CC(C)=CCOc1ccc(/C=C/C(=O)c2ccc(OCC=C(C)C)cc2OCC(=O)O)cc1	MCF10A rereplic 12µM (no result: PINK1 expr mod, PTAP TSG101 blk, KB-V1 cytotox, KB-3-1 tox)
Cc1cc(=O)oc2cc(OCC3CC(c4ccccc4)=NO3)ccc12 (stereo not drawn)	KB-V1 cytotox 8.2µM, MCF10A rereplic 4.11µM, SW480 rerep 5.17µM, KB-3-1 tox 7.31µM
COc1ccc(/C=N/Nc2nc3ccccc3[nH]2)cc1OC	KB-V1 cytotox inconclusive
CN(c1ccccc1)S(=O)(=O)c1ccc(NC(=O)c2nc(S(C)(=O)=O)ncc2Cl)cc1	KB-V1 cytotox inconclusive, MCF10A rereplic inconclusive, SW480 rerep 9.2µM, KB-3-1 tox inconclusive
CCC(C)c1ccc(NC(=O)C2CCN(c3ncccn3)CC2)cc1 (stereo not drawn)	KB-V1 cytotox 18µM, SW480 rerep inconclusive, KB-3-1 tox inconclusive
COc1ccc(OC)c(S(=O)(=O)ON2C(=O)c3ccccc3C2=O)c1	MCF10A rereplic 6.51µM, SW480 rerep inconclusive, KB-3-1 tox inconclusive
CCN(CC)S(=O)(=O)c1cccc(-c2n[nH]c(=S)n2C)c1	KB-V1 cytotox inconclusive
C(=N\Nc1nc2ccccc2[nH]1)/c1ccccn1	SW480 rerep inconclusive
CCSC(=O)N1CCN(/[N+]([O-])=N/Oc2ccc([N+](=O)[O-])cc2[N+](=O)[O-])CC1	none (no result: PTAP TSG101 blk, KB-V1 cytotox, MCF10A rereplic, SW480 rerep, KB-3-1 tox)
CCc1ccccc1NC(=O)c1cnc2sc(N3CCCC3)nn2c1=O	none (no result: PTAP TSG101 blk, KB-V1 cytotox, MCF10A rereplic, SW480 rerep, KB-3-1 tox)
CCn1c(-c2cccc(OC)c2)nc2cc(NC(C)=O)cc(C(=O)N3CCCC(C(C)=O)C3)c21 (stereo not drawn)	none (no result: PTAP TSG101 blk, KB-V1 cytotox, MCF10A rereplic, SW480 rerep, KB-3-1 tox)
CN1CCN(c2nn3c(=O)c4ccccc4nc3s2)CC1	none (no result: PINK1 expr mod, PTAP TSG101 blk, MCF10A rereplic, SW480 rerep)
CCOC(=O)[C@]12CCCC=C1N(Cc1ccc3c(c1)OCO3)C(=O)[C@H](CC(=O)NCCCCc1ccccc1)C2	KB-V1 cytotox inconclusive, KB-3-1 tox inconclusive (no result: PTAP TSG101 blk, MCF10A rereplic, SW480 rerep)
Cc1nnsc1C(=O)NNc1c(Cl)cccc1Cl	none
O=C(NNC(=S)Nc1cccc(C(F)(F)F)c1)c1ccccc1Cl	PINK1 expr mod inconclusive, KB-V1 cytotox inconclusive, KB-3-1 tox inconclusive
O=C(Cc1ccccc1)N/N=C/c1ccc(-c2ccc([N+](=O)[O-])cc2)o1	PINK1 expr mod 7.9µM, PTAP TSG101 blk inconclusive
Clc1nc(-c2cccnc2)nc2scc(-c3ccccc3)c12	MCF10A rereplic 16.4µM, SW480 rerep 11.6µM
CC(C)(CO)NCc1c(OCc2ccc(Cl)cc2)ccc2ccccc12	MCF10A rereplic inconclusive, SW480 rerep inconclusive, KB-3-1 tox 23µM
CCCCn1nnc(NC(=S)NC(=O)c2cccs2)n1	SW480 rerep 18.4µM
